According to PubChem BioAssay AID2384 (Southern Research Specialized Biocontainment Screening …, 2010):
Out of some 2,300 compounds screened, about 1,100 (48%) were called active. No rule for the calls is given here. So high a share suggests a set chosen from earlier hits. The list shows a part of the results. Results with a measured potency or affinity are listed apart.

Assay: S. typhi counter-screen signal inhibition – fluorescence, 4 h, counter-screen for PhoP regulon inhibitor project, dose response (AID 2384)
Conditions: S. typhi GFP reporter counter-screen; series mostly up to 150 µM

Structure (SMILES) | inhibition
O=C(NCc1ccccn1)c1nc(Cn2ccc([N+](=O)[O-])n2)no1 | inactive
CC(C)NC(=O)Nc1ccc(Br)cc1Cl | inactive
CCC1Oc2ccc(C)cc2N(CC(=O)NCC2COc3ccccc3O2)C1=O (stereo not given) | inactive
CCOc1ccc(NC(=O)c2ccc(N)cc2)cc1 | inactive
CCCCOc1ccc(OCCNC(=O)c2ccco2)cc1 | inactive
CSCCC(NC(=O)c1ccc(Br)cc1)C(=O)O (stereo not given) | inactive
CCS(=O)(=O)N1CCN(C(=O)c2ccco2)CC1 | inactive
CCCN(CCC)CC(=O)Nc1cccc2c1OCO2 | inactive
Cc1nc2ccccn2c1/C(O)=C1\C(=O)C(=O)N(CCN2CCOCC2)C1c1cccnc1 (stereo not given) | inactive
COc1cccc(C(=O)N(CN2CCCC2=O)c2cc(C)on2)c1 | inactive
CCCCCCC(=O)N(O)C1CC(=O)N(Cc2ccccc2)C1=O (stereo not given) | inactive
COc1cc(C)nc(N2CCCC(C(=O)NCC(C)C)C2)n1 (stereo not given) | inactive
CCN1C(=O)NC(c2ccccc2)C1=O (stereo not given) | inactive
O=C(Cn1cnc2cc([N+](=O)[O-])ccc2c1=O)Nc1ccccc1Cl | inactive
O=C(Cn1cc(/C=C\[N+](=O)[O-])c2ccccc21)Nc1ccccc1 | inactive
O=[N+]([O-])c1ccc(CN2CCSCC2)cc1 | inactive
CCOc1ccc2ccccc2c1C(=O)N[C@@H]1C(=O)N2[C@@H]1SC(C)(C)[C@@H]2C(=O)O | inactive
O=C(CN(CCc1ccccc1)C(=O)CNS(=O)(=O)c1ccc(F)cc1)NCC1CCCO1 (stereo not given) | inactive
CCOc1cc(C2NC(=O)N(C)C(C)=C2[N+](=O)[O-])ccc1OC(C)=O (stereo not given) | inactive
COc1ccccc1/C=N/N1C(=O)c2cccc3cccc(c23)C1=O | inactive
O=C(c1ccccc1F)N1C(=O)c2cccc3cccc1c23 | inactive
COCc1[nH]nc2c1C(c1ccc(OC)cc1)C(C#N)=C(N)O2 (stereo not given) | inactive
Cn1c(C(O)c2ccccc2F)nc(Cl)c1Cl (stereo not given) | inactive
Cc1cc(Br)cc2cn[nH]c12 | inactive

Structure (SMILES) | inhibition
CC(C)c1c(O)nc(SCC(=O)N2CCOCC2)[nH]c1=O | inactive
Cc1cc(C(=O)Cn2cncn2)c(C)n1CCc1ccc(F)cc1 | inactive
CC(C)(C)SCCNC(=O)c1ccccc1 | inactive
O=C1C2=C(Nc3ccccc3SC2c2ccco2)c2ccccc21 (stereo not given) | inactive
Brc1ccc2nc(-c3c[nH]c4ccccc34)cn2c1 | inactive
c1csc(-n2nc3ccccc3n2)c1 | inactive
CCNC(=S)Nc1cc(-c2ccc(Cl)cc2)[nH]n1 | inactive
O=S(=O)(Nc1ncccn1)c1ccc(NC(=S)Nc2ccccc2Cl)cc1 | inactive
Cc1ccc(CCNC(=O)c2cc(S(=O)(=O)N3CCCCC3)c[nH]2)cc1 | inactive
O=C(N/N=C/c1c(Cl)nc2ccccn2c1=O)c1cccnc1 | inactive
O=c1c2ccccc2nc(COc2ccccc2)n1/N=C/c1ccc(O)cc1O | inactive
COc1nnc(-c2ccc(N3CCOCC3)c(NC(=O)c3ccc(C)cc3)c2)c2ccccc12 | inactive
CC(C)(C)NC(=O)NC(=O)COC(=O)CCC1CCCC1 | inactive
COc1ccc(OC)c(CCNC(=O)CS(=O)(=O)Cc2nc(-c3ccccc3C)oc2C)c1 | inactive
COc1nccnc1NS(=O)(=O)c1ccc(N=Cc2c(C)[nH]n(-c3ccc(C)c(C)c3)c2=O)cc1 | inactive
COc1ccc(NC(=O)c2cc(Br)c(Br)s2)cn1 | inactive
COc1cc2[nH]c(=S)n(CC3CCCO3)c(=O)c2cc1OC (stereo not given) | inactive
Cc1cc([N+](=O)[O-])nn1CC(=O)Nc1cccc2nonc12 | inactive
CN1CCN(c2ccccc2NC(=O)c2cc3c(s2)-c2ccccc2OC3)CC1 | inactive
COc1ccc(C)cc1S(=O)(=O)N1CCCC(C(=O)NCC2CCCO2)C1 (stereo not given) | inactive
COc1ccc(NC(=O)COC(=O)c2ccc([N+](=O)[O-])o2)cc1Cl | inactive
C/C(Cn1nnc([N+](=O)[O-])n1)=N\NC(=O)c1ccccc1 | inactive
O=C(Nc1ccc(N2CCOCC2)c(Cl)c1)c1ccccc1F | inactive
O=C(Nc1ccc(Cc2ccncc2)cc1)c1cccs1 | inactive

Structure (SMILES) | inhibition
Cc1cc2oc(C(=O)NCc3ccncc3)c(C)c2cc1C | inactive
Cc1onc(C(=O)/C=C/N(C)C)c1C(=O)Nc1nccs1 | inactive
Cc1cc(C)c2c(=O)[nH]c(SCC(=O)N3CCCCC3)nc2n1 | inactive
COc1ccc(C2C(C(=O)N3CCC4(CC3)OCCO4)CC(=O)N2c2ccc(OC)cc2)cc1 (stereo not given) | inactive
COc1ccc(-c2cc(C(=O)Nc3ccc(S(=O)(=O)Nc4onc(C)c4C)cc3)c3ccccc3n2)cc1OC | inactive
CCOc1ccc(N2C(=O)CN(O)C=C3N=c4ccccc4=C32)cc1 | inactive
COc1ccc(-c2nc3cc(NC(=O)Cc4ccc(OC)c(OC)c4)ccc3o2)cc1 | inactive
CC(=O)c1ccc(NC(=O)CN2CCCCCC2)cc1 | inactive
C[N+]1(CC2COC3(CCCCC3)O2)CCCCC1 (stereo not given) | inactive
CCn1nnnc1SCC(=O)c1cc(Cl)ccc1OC | inactive
COc1ccc(NC(=O)C2CCCN(C(=O)NC3CCCCC3)C2)cc1OC (stereo not given) | inactive
O=c1cc(-c2ccccc2)nc2nc(-c3ccco3)[nH]n12 | inactive
C#CCOCCOCCOCCNc1nc(N2CCN(C(=O)CCCCCCCCCCNC(=O)[C@H]([C@@H](C)CC)n3cc(CCCCCN)nn3)CC2)nc(N2CCN(C(=O)CCCCCCCCCCNC(=O)[C@@H]([C@H](C)O)n3cc(C)nn3)CC2)n1 | inactive
CS(=O)(=O)N1CC(C(=O)NC2CC2)Oc2ccc(Cl)cc21 (stereo not given) | inactive
Cc1ccc(SCc2[nH]nc3c2C(c2cccnc2)C(C#N)=C(N)O3)cc1 (stereo not given) | inactive
CCOC(=O)C1=C(C)NC(SCC(N)=O)=C(C#N)C1c1ccncc1 (stereo not given) | inactive
CN(CC(=O)NCc1ccncc1)S(=O)(=O)c1ccccc1 | inactive
COCCNC(=S)N=Nc1c(O)[nH]c2ccc([N+](=O)[O-])cc12 | inactive
c1ccc2c(c1)nc(N1CCOCC1)c1c3ccccc3[nH]c21 | inactive
Cc1cc(C)c(CSc2ncnc3nc[nH]c23)c(C)c1 | inactive
O=C(c1ccco1)N1CCCN(Cc2nc(-c3ccc4c(c3)OCO4)no2)CC1 | inactive
OCn1ncn(-c2ccccc2)c1=S | inactive
